# Only some compounds are listed: those with a hit (about 3.7% of all), similar ones and a draw of the others.
# CHT block – human CHT choline transport inhibition. 310,000 compounds, 0.86% hits. B-score at 10 µM. CHT-expressing cells, membrane potential dye, choline response; stronger effect = lower value. Q9GZV3. AID 488975;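 active means B-score over 3 SD under the library average, and starting fluorescence ratio not unusually high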;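 further: choline stimulus applied at its EC90 after an EC20 pre-addition; B-score computed on integrated fluorescence ratio after choline addition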
# Kir21 block – inhibitors of mouse Kir2.1 inward-rectifier potassium channel; 310,000 compounds, 0.85% hits; HEK293-Kir2.1, FluxOR thallium flux fluorescence; stronger effect = lower value; P35561; B-score at 10 µM;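 active means fluorescence ratio B-score at or below minus 3 SD of library scores, with starting-brightness B-score within 2 SD, cut at about -4.2 in these data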;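 further: channel flux triggered by added potassium and thallium sulfate stimulus; B-score of peak minus minimum fluorescence over baseline after thallium stimulus; more negative B-score means stronger Kir2.1 block with less thallium influx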
# CHT PAM – allosteric activators of human choline transporter CHT | Q9GZV3 | CHT-expressing cells, membrane potential dye, choline EC20; stronger effect = higher value; LV-AA mutant CHT in HEK293 cells | B-score at 10 µM | 310,000 compounds, 0.49% hits;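 active means initial fluorescence not abnormally high and integrated response B-score, plate-corrected, over 3 SD above library mean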
# TMEM16A inh – mouse TMEM16A channel inhibition, primary screen | Q8BHY3 | HEK293 TMEM16A/YFP iodide influx fluorescence, ionomycin | normalized B-score (activity score, 25-100; higher = stronger inhibition) at 10 µM | 310,000 compounds, 1.2% hits;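 active means ratio plate-corrected score three or more library SD toward inhibition, starting fluorescence score within five deviations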;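 further: score derived from kinetic fluorescence span divided by baseline fluorescence per well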
# ANO1 activ – activators or potentiators of mouse TMEM16A chloride channel | Q8BHY3 | HEK293 TMEM16A/YFP-H148Q/I152L, iodide quench fluorescence; stronger effect = lower value | B-score at 10 µM | 340,000 compounds, 0.3% hits | AID 623877;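 active means fluorescence-ratio B-score plate-corrected deviation score at least 3 library SD below zero, with starting fluorescence score within 5 deviations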;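 further: channel opened by trigger with iodide after compound preincubation; score built on the fluorescence ratio of max minus min over baseline; more negative score means more quench and so TMEM16A activation or potentiation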
# GPR7 antagonist – antagonists of human GPR7 (neuropeptides B/W receptor 1) | P48145 | 290,000 compounds, 1.1% hits | GPR7-expressing cells, fluorescence antagonist assay | AID 1861 | inhibition, % at 4.4 µM; in the data active means inhibition above about 16%, passing the limit was not always enough;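 further: cells stimulated with the agonist NPW; 0% = agonist with vehicle and 100% = vehicle without agonist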
# CHT activ conf – confirmation of human choline transporter (CHT) activators. activation, % at 10 µM. CHT-expressing cells, membrane potential dye fluorescence (FDSS); % of choline EC20–EC90 response window; HEK293 expressing CHT LV-AA mutant; choline added at its EC20. 2,500 compounds, 91% hits. AID 504833. shares compounds with CHT PAM;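 active means primary screen active, with duplicate mean activation above negative control mean plus 3 SD, cut at about 11% in these data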
# HEK293 MP dye – CHT activator counter-screen hit in parental HEK293 cells. shares compounds with CHT PAM. membrane potential dye fluorescence (FDSS); measured after EC20 choline addition. ratio readout change at 10 µM, hits read low. 2,500 compounds, 62% hits. AID 623908;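 active means duplicate-averaged ratio beyond 3 SD from buffer wells, up or down, though filed actives are nearly all decreases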
# The depositor's hits bear a star; i = inactive; . = not tested or not shown.
SMILES,CHT block,Kir21 block,CHT PAM,TMEM16A inh,ANO1 activ,GPR7 antagonist,CHT activ conf,HEK293 MP dye
COc1ccc(C(=O)NC2CCCN(Cc3ccccc3F)C2)c(OC)c1OC (stereo unspecified),i,1.3,i,i,i,-22,.,.
O=C(COC(=O)C1CC1)Nc1ccc(S(=O)(=O)N2CCOCC2)cc1,.,.,.,.,i,.,.,.
Cc1c(Cl)c(C(=O)N2CCCCCC2)nn1C,i,-0.96,i,i,i,-17,.,.
O=C1c2ccccc2N2C(=O)c3ccccc3C2N1Cc1ccccc1 (stereo unspecified),i,-1.4,i,i,i,-11,26*,i
Cc1ccc(-c2cc3cccc[n+]3cc2-c2ccc(C)cc2)cc1,i,-12*,8.2*,i,i,22*,63*,-39*
CCCCOc1ccc(C(=O)NNC(=O)c2cnccn2)cc1OC,.,.,.,.,i,.,.,.
CC(C)CC(C(=O)N1CCc2ccccc2C1)N1C(=O)c2ccccc2C1=O (stereo unspecified),i,-3.7,i,i,i,20*,39*,i
CC(NC(=O)COC(=O)CNS(=O)(=O)/C=C/c1ccccc1)c1ccccc1 (stereo unspecified),.,.,.,.,i,.,.,.
CN(Cc1ccccc1)S(=O)(=O)c1cccs1,i,-0.96,i,i,i,-6,.,.
CC1CC(C)CN(CCCNS(=O)(=O)c2ccc3c(c2)oc(=O)n3C)C1 (stereo unspecified),i,-2.1,i,i,i,-11,.,.
CN(CC(=O)Nc1cccc(F)c1)C(=O)CSc1ccccc1F,i,2,i,i,i,-17,.,.
N#Cc1c(N)sc2c1CCN(CCc1ccccc1)C2,i,-3.3,i,25*,i,-11,30*,-41*
CCC1CCCCN1C(=O)c1c[nH]c2ccc(S(=O)(=O)N(C)c3ccc(Cl)cc3)cc2c1=O (stereo unspecified),i,0.08,i,i,i,3,30*,i
NS(=O)(=O)c1ccc(NC(=S)NCC2CCCO2)cc1 (stereo unspecified),i,0.22,i,i,i,-3,.,.
Nc1ccc2c(c1)OC1(CCCC1)O2,i,0.04,i,i,i,-9,.,.
CCn1c(N2CCN(C(=O)c3ccco3)CC2)nc2ccccc21,i,1.7,i,i,i,-6,.,.
CCOCCCn1c(=NC(C)=O)c(C(=O)OCC)cc2c(=O)n3ccccc3nc21,i,1.2,i,i,i,-4,17*,-42*
CCN(CC)CCCNC1=C(Cl)C(=O)c2ccccc2C1=O,i,-2.8,i,i,i,-8,61*,-54*
COc1ccc(NC(=O)CCCNC(=O)c2ccc(Cl)cc2)cc1S(=O)(=O)N1CCCCC1,.,.,.,.,i,.,.,.
Cc1cc(OCC(=O)NCCCn2ccnc2)c2c(C)cc(=O)oc2c1,i,0.04,7.1*,i,i,-5,65*,-56*
COc1ccc(NS(=O)(=O)c2ccc(Cl)c(NC(=O)c3ccccc3F)c2)cc1,.,.,.,.,i,.,.,.
Cc1nc2cc(NC(=O)N3CCCC3)ccc2n1C,i,-0.24,6.5*,i,i,2,26*,-39*
c1ccc2c(Nc3ccc4c(c3)OCCO4)c3c(nc2c1)CCC3,i,-0.98,i,i,i,6,.,.
O=C(Nc1cccc(Cl)c1N1CCOCC1)c1cc([N+](=O)[O-])ccc1N1CCOCC1,i,-0.82,i,i,i,5,13*,i
CCCC(C(=O)NC1CCCCC1)N(Cc1ccco1)C(=O)CNS(=O)(=O)c1ccccc1 (stereo unspecified),i,-0.5,8.4*,i,i,4,33*,i
